Entries with a potency or affinity are not part of this list. The source made the active and inactive calls. How the calls were made is not given here.

The nature of this test: toxicity toward HepG2 liver cells – cell-based, plate reader, cherry-pick, antagonist series, cytotoxicity control, dose response (AID 743416). The conditions noted are these: series mostly up to 26 µM.
For `COc1cc(SC)ccc1C(=O)Nc1nc(C)cs1`, the call was inactive.

With `CC(=O)c1ccc(NC(=O)c2noc3c2CCC3)cc1`, the compound was classed as inactive.

`Cc1ccnc(NC(=O)CCC(=O)c2cccs2)c1`: the result was inactive.

As to `Cc1ccc(C#N)c(SCc2nnc(-c3ccc(Cl)cc3)o2)n1`, the call was inactive.

As to `O=C(Nc1ccc(NC(=O)c2ccco2)nc1)c1ccco1`, the call was inactive.

For the compound `O=C(Nc1ccc(Cl)cc1)Nc1cccc(C(=O)O)c1`, the result was inactive.

Regarding `COc1ccccc1N/C=C/c1onc(C)c1[N+](=O)[O-]`, the outcome was inactive.

Regarding `CC1CCN(c2ccc(-c3cccs3)nn2)CC1`, the call was inactive.

Turning to `COc1ccc(Nc2ncc(F)c(N3CCOCC3)n2)cc1`, the compound was called inactive.

For `O=C(Nc1ccc(Cl)cc1Cl)c1ccc2c(c1)OCCO2`, the result was inactive.

`COc1ccc(-c2cc(-c3ccccc3)no2)cc1`: the compound was called inactive.

Take `Nc1ccc(-c2nc3ccc(N)cc3s2)cc1`: the outcome was inactive.

Take `Cc1ccc(S(=O)(=O)N2CCCCC2)cc1NC(=O)c1ccc2c(=O)n3c(nc2c1)CCCCC3`: the result was inactive.

For the compound `O=C(c1ccccc1)N1CCSc2sccc2C1=O`, the compound was called inactive.

Regarding `COc1ccc(-c2cc(C(=O)Nc3cccc(O)c3)no2)cc1`, the call was inactive.

As for `CCOc1ccc(-n2cc(-c3ccccc3)c3c(N4CCOCC4)ncnc32)cc1`, the call was inactive.

`Cc1cccc(-c2ccc([C@H]3[C@@H](CO)N4CCCCN(C(=O)c5ccncc5)C[C@@H]34)cc2)c1`: the compound was called inactive.

On to `COc1ccc(S(=O)(=O)N(C)C[C@@H]2OCCCC[C@H](C)Oc3ccc(NS(=O)(=O)c4ccc(F)cc4)cc3C(=O)N([C@@H](C)CO)C[C@@H]2C)cc1`, for which the result was inactive.

As to `O=C(Nc1ccc(N2CCOCC2)cc1)c1cnccn1`, the outcome was inactive.

`CCc1cc(-c2ccc3c(c2)COc2c4ccccc4nn2-3)on1`: the compound was called inactive.

Consider `CN(C)S(=O)(=O)c1cccc(NC(=O)COc2ccccc2C(=O)Nc2ccccc2)c1`, for which the outcome was inactive.

Regarding `Cc1cnc(NC(=O)COc2ccccc2Cl)s1`, the compound was classed as inactive.

As to `COc1ccccc1N(Cc1ccccc1)S(=O)(=O)c1cccc(C(=O)Nc2cc(C)ccn2)c1`, the compound was called inactive.

Consider `O=C1CC(c2ccc3c(c2)OCO3)Sc2nc3ccccc3n21` (centres undefined), for which the result was inactive.

Regarding `Cc1ccc(C(=O)Nc2ccc3c(c2)OCCO3)cc1`, the compound was classed as inactive.

With `Cc1ccc2nc(-c3ccc(NC(=O)C4CCCO4)cc3)[nH]c2c1` (centres undefined), the result was inactive.

In the case of `CSc1nnc(NC(=O)c2ccc3c(c2)OCO3)s1`, the compound was called inactive.

Regarding `COCC(=O)N1CCCCN2[C@H](CO)[C@H](c3ccc(-c4cccc(C)c4)cc3)[C@@H]2C1`, the result was inactive.

Take `COc1ccc(-n2cc(C(=O)c3ccccc3O)cn2)cc1`: the result was inactive.

For `Nc1nccc(-c2cc(-c3ccc(Cl)cc3Cl)no2)n1`, the compound was classed as inactive.

Consider `CCOc1ccc(C(=O)NCCc2ccccc2)cc1`, for which the call was inactive.

For `COc1cccc(NC(=O)Nc2cccc(C(=O)O)c2)c1`, the result was inactive.

Consider `C[C@H](CO)N1C[C@H](C)[C@H](CN(C)C(=O)Nc2ccccc2)OCCCC[C@H](C)Oc2ccc(NC(=O)Nc3ccc4c(c3)OCO4)cc2C1=O`, for which the result was inactive.

Take `CN(C(=O)COC(=O)c1nc(Cl)c(Cl)c(Cl)c1Cl)C1CCS(=O)(=O)C1` (centres undefined): the outcome was inactive.

Turning to `C[C@@H]1CN([C@@H](C)CO)C(=O)c2cccc(NC(=O)Nc3ccc(C(F)(F)F)cc3)c2O[C@@H]1CN(C)C(=O)Nc1cccc2ccccc12`, the outcome was inactive.

In the case of `CCOc1ccc(-c2cnc3ccccc3n2)cc1`, the call was inactive.

In the case of `CC(C)CCNC(=O)C(c1ccc(O)cc1)N(Cc1cccs1)C(=O)C1COc2ccccc2O1` (centres undefined), the outcome was inactive.

Take `Cc1ccc(-n2[nH]c(=O)c(-c3ccccn3)c2C)cc1`: the outcome was inactive.

Consider `CN(C)c1cccc(C(=O)Nc2nc3ccccc3[nH]2)c1`, for which the call was inactive.

These data come from PubChem BioAssay.
